Drawing on PubChem BioAssay (EPA / NIEHS), this text covers outcome and AC50 for four compounds.

The target in experiment [1] is human Vitamin D Receptor (VDR), VDR (gene 7421) (UniProt P11473). The experiment in a line: ATG_VDR_TRANS: Attagene TRANS-FACTORIAL HepG2 Assay for human Vitamin D Receptor (VDR) (AID 2283022; active means hit-call score of the fitted dose curve at least 0.9, where 1 is the maximum). In a few lines:
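RT-PCR/capillary electrophoresis read-out of reporter mRNA induction in transiently transfected HepG2; 24 h dosing; chimeric NR-Gal4 (TRANS format); gain-of-signal fit against DMSO baseline.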

Experiment [2] can be described thus: BSK_3C_SRB: Viability Assessment in the BioMAP Diversity Plus: 3C Assay (AID 2283023).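 Further: fitted both ways against DMSO so a hit may be signal rise or drop.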 The following applies: primary human endothelial cells (HUVEC). In short, it runs like this: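 HUVEC, 24 h post-dose; 10% TCA fix, 0.1% SRB stain, A560 nm. Bidirectional curve fit vs DMSO negative control.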
Read-out in experiment [3]: Matrix Metallopeptidase 1 (MMP1), MMP1 (gene 4312)
The experiment in a line: BSK_BE3C_MMP1: BioMAP Diversity Plus: BE3C Assay for Matrix Metallopeptidase 1 (MMP1) Biomarker Activity (AID 2283024). The settings on record: primary human bronchial epithelial cells; actives raise or lower the signal. In a few lines: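 In this multiplexed primary-cell system, human bronchial epithelium received chemicals for 24 h before an ELISA for MMP1. Values reflect bidirectional fits normalised to the DMSO baseline.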

Experiment [4] can be described thus: BSK_3C_Vis: BioMAP Diversity Plus: 3C Assay for Morphology Visualization (AID 2283025).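 Further: fitted both ways so gain or loss versus DMSO counts.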 The settings on record: primary human endothelial cells (HUVEC). In a few lines: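 Light-microscopy morphology readout, 24 h exposure, human primary umbilical vein endothelium; analysed relative to DMSO with bidirectional fitting.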
Read-out in experiment [5]: Pselectin, SELP (gene 6403)
The experiment in a line: BSK_4H_Pselectin: BioMAP Diversity Plus: 4H Assay for Pselectin Biomarker Activity (AID 2283026). The following applies: primary human endothelial cells (HUVEC); actives raise or lower the signal. In short, it runs like this: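 Bidirectional fits against DMSO gave the endpoint. Cells: primary human umbilical vein endothelium, chemical-treated for 24 h before ELISA detection of P-selectin.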

A short description of experiment [6]: BSK_4H_SRB: Viability Assessment in the BioMAP Diversity Plus: 4H Assay (AID 2283027).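 Further: cells exposed to compound for 24 h before staining.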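 On AC50: curves fitted both ways versus DMSO so AC50 may be loss or gain.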 The following applies: primary human endothelial cells (HUVEC). In short, it runs like this: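 HUVEC, 24 h post-dose; 10% TCA fix, 0.1% SRB stain, A560 nm. Total protein = overt cytotoxicity, parallel to biomarker read. Bidirectional fit vs DMSO baseline.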
A short description of experiment [7]: BSK_BE3C_SRB: Viability Assessment in the BioMAP Diversity Plus: BE3C Assay (AID 2283028).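 On AC50: fitted both ways so AC50 may mark signal gain or loss versus DMSO.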 The following applies: primary human bronchial epithelial cells. In short, it runs like this: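 Primary human bronchial epithelium; chemical dosing, 24 h; 10% TCA fix, 0.1% SRB stain, A560; bidirectional fit vs DMSO baseline.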
Read-out in experiment [8]: Thrombomodulin, THBD (gene 7056)
In words: BSK_3C_Thrombomodulin: BioMAP Diversity Plus: 3C Assay for Thrombomodulin Biomarker Activity (AID 2283029). The following applies: primary human endothelial cells (HUVEC); actives raise or lower the signal. In a few lines: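 In a multiplexed primary-cell system, human umbilical vein endothelium received chemical and was assayed 24 h later for thrombomodulin by ELISA. Parallel cultures were SRB-stained (0.1% SRB after 10% TCA fixation, read at 560 nm) to flag cytotoxicity.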

Read-out in experiment [9]: Urokinase-type plasminogen activator receptor (uPAR), PLAUR (gene 5329)
The experiment in a line: BSK_4H_uPAR: BioMAP Diversity Plus: 4H Assay for Urokinase-type plasminogen activator receptor (uPAR) Biomarker Activity (AID 2283030). The settings on record: primary human endothelial cells (HUVEC); actives raise or lower the signal. In a few lines:
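HUVEC, 24 h post-dose; uPAR by ELISA; bidirectional fit vs DMSO baseline.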

Read-out in experiment [10]: Vascular endothelial growth factor receptor 2 (Homo sapiens) (UniProt P35968)
In words: BSK_4H_VEGFRII: BioMAP Diversity Plus: 4H Assay for Vascular endothelial growth factor receptor 2 (VEGFR2) Biomarker Activity (AID 2283031). The settings on record: primary human endothelial cells (HUVEC); actives raise or lower the signal. In a few lines:
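HUVEC (human primary), 4H system; 24 h post-dose; VEGFRII by ELISA; bidirectional curve fit vs DMSO baseline; gain or loss of signal scored.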

Read-out in experiment [11]: Vascular cell adhesion molecule 1 (VCAM1), VCAM1 (gene 7412)
In words: BSK_4H_VCAM1: BioMAP Diversity Plus: 4H Assay for Vascular cell adhesion molecule 1 (VCAM1) Biomarker Activity (AID 2283033).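 On outcome: cell-surface VCAM-1 protein measured by ELISA.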 The following applies: primary human endothelial cells (HUVEC); actives raise or lower the signal. In short, it runs like this:
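In this human endothelial (HUVEC) system, biomarker ELISA was run 24 h after compound addition, and total protein in parallel wells was assessed by SRB at 560 nm; DMSO served as negative control.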

Read-out in experiment [12]: Interferon-gamma inducible Protein 10 (IP10), CXCL10 (gene 3627)
The experiment in a line: BSK_BE3C_IP10: BioMAP Diversity Plus: BE3C Assay for Interferon-gamma inducible Protein 10 (IP10) Biomarker Activity (AID 2283034). The following applies: primary human bronchial epithelial cells; actives raise or lower the signal. In short, it runs like this: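 BE3C cells (human bronchial epithelial, primary); 24 h exposure; ELISA for IP-10; DMSO-referenced bidirectional fit.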

Read-out in experiment [13]: Monokine induced gamma interferon (MIG), CXCL9 (gene 4283)
The experiment in a line: BSK_BE3C_MIG: BioMAP Diversity Plus: BE3C Assay for Monokine induced gamma interferon (MIG) Biomarker Activity (AID 2283035). The settings on record: primary human bronchial epithelial cells; actives raise or lower the signal. In a few lines:
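Dose cells (human primary bronchial epithelial), incubate 24 h, quantify MIG by ELISA, then fit concentration–response in both directions relative to DMSO control.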

Read-out in experiment [14]: Transforming growth factor beta 1 (TGFb1), TGFB1 (gene 7040)
In words: BSK_BE3C_TGFb1: BioMAP Diversity Plus: BE3C Assay for Transforming growth factor beta 1 (TGFb1) Biomarker Activity (AID 2283036;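 further: TGF-b1 protein level measured by ELISA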). The following applies: primary human bronchial epithelial cells; actives raise or lower the signal. In a few lines:
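TGF-b1 measured via ELISA, 24 h after chemical dosing of human bronchial epithelial cells (BE3C). Overt cytotoxicity assessed in parallel by SRB (0.1%, TCA-fixed, 560 nm); analysis bidirectional relative to DMSO.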

Read-out in experiment [15]: Plasminogen activator inhibitor-1 (PAI1), SERPINE1 (gene 5054)
The experiment in a line: BSK_BE3C_PAI1: BioMAP Diversity Plus: BE3C Assay for Plasminogen activator inhibitor-1 (PAI1) Biomarker Activity (AID 2283037). The following applies: primary human bronchial epithelial cells; actives raise or lower the signal. In short, it runs like this:
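In this multiplexed primary-cell system, bronchial epithelial cells receive test chemical and are sampled at 24 h. PAI-1 is read by ELISA, with DMSO serving as negative control for bidirectional fitting.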

Read-out in experiment [16]: urokinase plasminogen activator (uPA), PLAU (gene 5328)
In words: BSK_BE3C_uPA: BioMAP Diversity Plus: BE3C Assay for urokinase plasminogen activator (uPA) Biomarker Activity (AID 2283038).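 On outcome: uPA protein level quantified by ELISA in cell cultures; uPA read one day after compound addition.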 The following applies: primary human bronchial epithelial cells; actives raise or lower the signal. In short, it runs like this: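 ELISA read-out of uPA in human lung primary bronchial epithelial cultures, 24 h post-dosing. Gain or loss of signal fitted bidirectionally relative to DMSO baseline; cytotoxicity checked in parallel cultures via SRB total protein stain.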

Read-out in experiment [17]: Interleukin-6 (IL6), IL6 (gene 3569)
In words: BSK_CASM3C_IL6: BioMAP Diversity Plus: CASM3C Assay for Interleukin-6 (IL6) Biomarker Activity for (AID 2283040). The following applies: primary human coronary artery smooth muscle cells; actives raise or lower the signal.

Read-out in experiment [18]: Tissue plasminogen activator (tPA), PLAT (gene 5327)
The experiment in a line: BSK_BE3C_tPA: BioMAP Diversity Plus: BE3C Assay for Tissue plasminogen activator (tPA) Biomarker Activity (AID 2283041).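 Further: tPA level quantified by ELISA one day after compound addition.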 The settings on record: primary human bronchial epithelial cells; actives raise or lower the signal. In a few lines: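 Using human lung primary bronchial epithelial cells, tPA was measured by ELISA 24 h after dosing; data fitted relative to DMSO.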

Read-out in experiment [19]: Human Leukocyte Antigen - DR isotype (HLADR), HLA-DRA (gene 3122)
The experiment in a line: BSK_BE3C_HLADR: BioMAP Diversity Plus: BE3C Assay for Human Leukocyte Antigen - DR isotype (HLADR) Biomarker Activity (AID 2283032). The following applies: primary human bronchial epithelial cells; actives raise or lower the signal. In a few lines: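 BioMAP BE3C format: human bronchial epithelium, 24 h compound treatment, ELISA detection of HLA-DR, with bidirectional analysis relative to DMSO.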

Read-out in experiment [20]: Urokinase-type plasminogen activator receptor (uPAR), PLAUR (gene 5329)
In words: BSK_BE3C_uPAR: BioMAP Diversity Plus: BE3C Assay for Urokinase-type plasminogen activator receptor (uPAR) Biomarker Activity (AID 2283039). The settings on record: primary human bronchial epithelial cells; actives raise or lower the signal. In a few lines:
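Chemically treated human bronchial epithelial cells (lung primary) are assayed for uPAR by ELISA after 24 h, with data fitted in both directions using DMSO as negative control.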

Results filed as inconclusive are left out. The source made the active and inactive calls. How the source made its calls, unless noted: active means hit-call score of the fitted dose curve at least 0.9, where 1 is the maximum; inactive means score below 0.9.

human Vitamin D Receptor (VDR), VDR (gene 7421), sequence (P11473 whole entry, looked up, the tested form may be a part): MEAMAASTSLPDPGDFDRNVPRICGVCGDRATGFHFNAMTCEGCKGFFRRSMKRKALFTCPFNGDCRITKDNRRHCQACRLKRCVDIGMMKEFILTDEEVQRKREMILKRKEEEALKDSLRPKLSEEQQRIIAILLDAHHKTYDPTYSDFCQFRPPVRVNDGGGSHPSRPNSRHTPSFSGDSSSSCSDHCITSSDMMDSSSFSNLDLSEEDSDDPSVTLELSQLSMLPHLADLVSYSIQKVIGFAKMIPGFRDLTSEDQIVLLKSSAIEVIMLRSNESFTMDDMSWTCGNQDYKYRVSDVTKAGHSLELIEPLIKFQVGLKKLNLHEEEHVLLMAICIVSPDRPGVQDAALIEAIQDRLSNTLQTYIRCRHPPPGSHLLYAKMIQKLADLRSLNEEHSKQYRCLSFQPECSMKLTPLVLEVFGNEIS

For orientation: AC50 means the concentration at which the activity in the assay is half-maximal. As to `CCCOC(=O)c1cc(O)c(O)c(O)c1`, the compound was classed as inactive in [1], in [2], in experiment [3], in [4], in [5] and in [6]. Also, the result in experiment [7], in [8], in experiment [9], in experiment [10], in [12] and in experiment [13] was inactive. The outcome in [14], in experiment [15], in experiment [16] and in experiment [17] was inactive. Further, in experiment [11], the concentration at half-maximal activity (AC50) is 2.01 µM (active).

Regarding `CCCCCc1ccc(N)cc1`, the call in [1], in [3], in [4], in [5], in [7] and in experiment [8] was inactive. In addition, the outcome in [10], in [11], in experiment [12], in experiment [13], in experiment [14] and in [15] was inactive. Also, the outcome in experiment [16] and in experiment [17] was inactive. The concentration at half-maximal activity (AC50) in experiment [2] was 17.8 µM (active); in experiment [6] it was 11.7 µM (active); in experiment [9] it was 7.58 µM (active).

As for `CC[C@@H]1C[C@H](N(Cc2cc(C(F)(F)F)cc(C(F)(F)F)c2)C(C)=O)c2cc(C(F)(F)F)ccc2N1C(=O)OC(C)C`, the result in experiment [1], in [2], in [3], in [4], in experiment [5] and in [6] was inactive. Also, the outcome in experiment [7], in experiment [8], in experiment [9], in experiment [10], in experiment [11] and in experiment [12] was inactive. For the same compound, the outcome in experiment [13], in experiment [14], in experiment [15], in experiment [16], in [17] and in [18] was inactive.

For `CCCCCCCCCCCC[N+](C)(C)C`, the compound was classed as inactive in [1], in experiment [10] and in experiment [17]. Moreover, the AC50 in experiment [3] was 18 µM (active); in experiment [5], 20 µM (active); in experiment [6], 26.9 µM (active); in experiment [7], 32 µM (active); in experiment [8], 5.28 µM (active); in experiment [9], 29.8 µM (active). Moreover, the AC50 is 28.3 µM (active) in [19]; 26.8 µM (active) in experiment [11]; 21.8 µM (active) in experiment [12]; 33.1 µM (active) in experiment [13]; 21.9 µM (active) in experiment [15]; 31.6 µM (active) in experiment [16]. Further, the AC50 in [20] was 33.9 µM (active).
